40 sequences from the OligoGym collection can be followed below.
Further: reference of the scale not given here.

The first assay concerns the target C9orf37. Kind of assay: pooled miR-30 sensor sort-seq; sequence = guide strand. As to conditions: shRNA.
Take TTTGTCAGTTACCTTATCTATA: the sensor-assay potency score (higher = more potent) was -0.888.
For TTATCTATAAAATGCACAGGAC, the sensor-assay potency score (higher = more potent) is -1.03.
The same measure, in the same setting: in the case of TTACCTTATCTATAAAATGCAC it was -0.752; in that of AAATGCACAGGACCAGGCCGGG, -1.34; in that of TATCTATAAAATGCACAGGACC, -1.69.
For the sequence TCCAGTTCTCCTTTAGGGCGAA, the sensor-assay potency score (higher = more potent) is -0.959.
Same read-out and setting: the figure for ATGGTGGTGAAGAAGGCTCTGG is -0.917; for TTCTCCTTTAGGGCGAAGGGGT it is -1.42; for TTCTGTGGAACAGCATTTCTCA it is -0.352.
Still for that read-out and setting: in the case of TCAAATTCCAGTTCTCCTTTAG it was -1.07; in that of TCTGTGGAACAGCATTTCTCAA, -1.65.
On the same count and under the same terms, the figure for TACCTTATCTATAAAATGCACA is -0.634.

Another assay addresses C9orf72. The description is as above. As to conditions: shRNA.
With TTACAGGAATCACTTCTCCAGT, the sensor-assay potency score (higher = more potent) was -1.29.
In the case of TACAGTAATTCTACACACCAAA, the sensor-assay potency score (higher = more potent) is -0.818.
Same read-out and setting: in the case of TAATCTATCAACACACACTCTA it was 0.268; in that of TTAATCTATCAACACACACTCT, -0.521; in that of TTTCACTAGAGTGTCTCTGTGT, 0.565.
The sequence TATTTCTTCAGGAACACTGTGT gave a sensor-assay potency score (higher = more potent) of 0.74.
Same read-out and setting: the figure for TATGCATCCATATTCTTCCTTT is -0.33; for TTGACATCCACATCTATGTGTG it is -0.37.
On the same count and under the same terms, in the case of TAAAATAAACAAAACACCCTAA it was 0.0855; in that of TACATCTATAGCACCACTCTCT, -0.415.
On the same count and under the same terms, in the case of TATATTGTAAACATAGGTCTGT it was 0.698.
For the sequence TAAATCAAGGTCTATCTTCAGG, the sensor-assay potency score (higher = more potent) was -0.851.

The next assay concerns the target C9orf93. Described as above. The note with it: shRNA.
TTGCACAGCAGTATCTTGCTCC registered a sensor-assay potency score (higher = more potent) of 0.17.
On the same count and under the same terms, the figure for TTTGCTTCTGCAACGATGCTGT is 0.756.
On the same count and under the same terms, the figure for TTAATTGTACTGTTAACTCTTC is -0.0565; for TTGTCTTTGCTTGAAGTTCTGA it is 0.0324.
Take TTGAATGGTCTCGTGATCCTAT: the sensor-assay potency score (higher = more potent) is 0.611.
TTGGTTGTTATTTCTAACTTTT: the sensor-assay potency score (higher = more potent) is -0.955.
TTTAGTGTGAGAGTCTATCTTC displayed a sensor-assay potency score (higher = more potent) of 0.39.
On the same count and under the same terms, the figure for TAAACAACGCAACTGCTCCTTT is 0.206.
On the same count and under the same terms, in the case of TTTGGTAAAGGTGTCTTCCTGA it was 0.821; in that of TTCCTTTCTAGCAACAGCTAGG, -0.694; in that of TTAACTCTTTATTAACATCAGC, -1.03.

The next assay has as its target CA4. The description is as above. The note with it: shRNA.
Regarding TTGGACAGTCCACGTTTGCTTC, the sensor-assay potency score (higher = more potent) was -0.84.
In the case of ATGTACTATGTGCATCTCCATG, the sensor-assay potency score (higher = more potent) was -2.
Still for that read-out and setting: in the case of TTTCTCATGTACTATGTGCATC it was -0.994; in that of TTTTTTGTCCACCTTTGCCTTG, -1.1; in that of TTGCTTCTTATCGTAGCCAGAG, -0.919.
